High-throughput results: PubChem, National Center for Advancing Translational Sciences (NCATS)
BAZ2B inh – blocks human BAZ2B; Q9UIF8; AlphaScreen BAZ2B-H3K14Ac peptide displacement; Potency, µM (highest dose often 114 µM), for the others: at the top dose activity change, negative = inhibition, actives largely listed as inhibitors; 4.4% of 360,000 active; AID 504333; further: on the % scale 0 is the no-effect control and ±100 the full control effect; nearly all actives have a fitted effect of over 60% in size
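Multi-concentration screen (max 110 uM) measuring displacement of acetylated histone H3 peptide from BAZ2B by AlphaScreen, using 50 nM protein, 50 nM peptide and 10 ug/mL streptavidin donor plus Ni-chelate acceptor beads.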
HP1b binding inh – inhibitors of HP1-beta chromodomain binding to methylated histone tails; Potency, µM (top dose mostly 114 µM), for inactives: at the highest dose activity change, negative = inhibition, most hits filed as inhibitors; AID 540317; 0.56% of 390,000 active; AlphaScreen HP1-beta / biotin-H3K9me3 peptide binding; further: nearly all actives have a fitted effect of over 70% in size
Target sequence (P83916 whole entry, looked up): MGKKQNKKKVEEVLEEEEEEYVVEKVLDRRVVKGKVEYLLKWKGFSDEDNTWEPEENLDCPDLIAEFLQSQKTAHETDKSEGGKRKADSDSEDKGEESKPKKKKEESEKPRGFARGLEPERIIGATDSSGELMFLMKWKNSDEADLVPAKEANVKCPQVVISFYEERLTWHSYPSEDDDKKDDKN
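HP1-beta protein (50 nM final) preincubated 30 min at room temperature with biotinylated H3(1-18)K9me3 peptide (50 nM) in PBS pH 7.4, 0.01% Tween-20, then compound added for 30 min. AlphaScreen streptavidin donor/nickel chelate acceptor beads (10 ug/mL final), 30 min dark, luminescence read.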
G9a block – blocks human histone lysine methyltransferase G9a; 8.8% of 350,000 active; G9a H3K9 monomethylation, AlphaScreen, 2 h; Q96KQ7; Potency, µM (series often up to 102 µM), inactives show at the top dose activity, negative = inhibition, actives largely listed as inhibitors; further: on the % scale 0 is the no-effect control and ±100 the full control effect; nearly all actives have a fitted effect of over 75% in size
Target sequence (Q96KQ7 913-1193 limits assumed): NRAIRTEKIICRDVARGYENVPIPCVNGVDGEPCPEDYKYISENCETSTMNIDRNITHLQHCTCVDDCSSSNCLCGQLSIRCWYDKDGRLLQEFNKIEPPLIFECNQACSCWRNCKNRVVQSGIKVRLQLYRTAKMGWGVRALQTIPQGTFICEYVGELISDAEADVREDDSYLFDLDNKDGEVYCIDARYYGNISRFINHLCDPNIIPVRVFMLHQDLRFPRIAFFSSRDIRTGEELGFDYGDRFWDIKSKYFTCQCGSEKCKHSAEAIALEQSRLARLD
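AlphaScreen detection with an anti-monomethyl H3K9 antibody quantified product after a 2 h room-temperature reaction containing 500 nM biotinylated H3K9 peptide, 20 µM SAM and 20 nM enzyme, which had been preincubated 15 min with compound.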
JMJD2A Tudor inh – JMJD2A Tudor domain (human) inhibition | O75164 | AlphaScreen JMJD2A-Tudor / H3K4me3 peptide binding | Potency, µM (titrated, usually from 114 µM), inactives show at the top dose activity change, negative = inhibition, actives largely listed as inhibitors | 4.4% of 390,000 active; further: on the % scale 0 is the no-effect control and ±100 the full control effect; nearly all actives have a fitted effect of over 50% in size
GLS inh – glutaminase GLS (human) inhibition | GLS enzymatic activity, qHTS titration | Potency, µM (series often up to 45.5 µM), for the others: top-dose activity change, negative = inhibition, actives largely listed as inhibitors | O94925 | 0.21% of 410,000 active; further: on the % scale 0 is the no-effect control and ±100 the full control effect
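Compounds were pin-transferred onto hKGA, after which L-glutamine (1 mM solution) and a detection mix of glutamate oxidase, HRP and Amplex Red were added. Initial and 30 min RT fluorescence reads were collected.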
Numbers without * were called inactive; ? = inconclusive; . = no result given; [ ] = another dose, or the depositor's remark. Hits are enriched below; roughly 10% of the tested compounds scored in any of these assays. The call rests on the fitted dose curve; in most records, active means well fitted curve in the direction sought with a large enough effect; inconclusive means small, poorly fitted or top-dose-only effect, or another doubt; inactive means no such curve, though single readings can be large; an effect the other way counts as inactive or inconclusive. Potency means the concentration at half of the fitted maximal effect.

SMILES | BAZ2B inh | HP1b binding inh | G9a block | JMJD2A Tudor inh | GLS inh
Cc1ccc(NS(=O)(=O)c2cccc3nsnc23)cc1[N+](=O)[O-] | -29% | 9% | 40µM* | -21% | -12%
ClC(CCN1CCN(Cc2ccccc2)CC1)c1ccccc1 (stereo unspecified) | . | 11% | . | 50µM* | 0%
O=C(CCn1cnc(-c2ccccc2)c1-c1ccccc1)N/N=C/c1ccc(O)cc1 | ? | ? | ? | 25µM* | 15%
CCOC(=O)c1sc(N2C(=O)C(O)=C(C(=O)c3ccc(C)o3)C2c2ccc(OC)c(OC)c2)nc1C (stereo unspecified) | -26% | 9% | 24% | -27% | -11%
Cc1nn(C(=O)c2ccc(Br)cc2)c(C)c1S(=O)(=O)N1CCOCC1 | 0% | 24%[57 µM] | ? | ? | 18%
Cc1ccc2[nH]c(C)c(/C=C/c3cc[n+](C)cc3)c2c1 | ? | -18% | -100% | -22% | -8%
Cn1c(=O)c2c(-c3ccccc3Br)n(CCc3ccccc3)cc2n(C)c1=O | ? | -20% | ? | ? | -11%
O=C(Oc1ccc(Cl)c2cccnc12)N1CCCCC1 | -3% | 19% | -8%[59 µM] | -16% | 5%
COc1cccc(C(=O)N(Cc2ccco2)c2ccccn2)c1 | -24% | 27% | -11%[59 µM] | -13% | 2%
CCOc1ccc(-c2cccc(NC(=O)c3ccco3)c2)nn1 | 4% | 23% | -4% | 0% | 2%
CC(C)(C)Cc1c(-c2ccccc2)nc2ccc(Cl)cn12 | . | . | . | . | -4%
Cc1cc(OCC(O)CN2CCCC2)ccc1C(C)C (stereo unspecified) | 9% | 22% | . | -17% | 2%
Cc1cc2c(s1)c1cnn(Cc3cc(OC(F)(F)F)ccc3F)c(=O)c1n2C | . | . | . | -11% | .
CC(C)Oc1cccc(C(=O)NC(=S)Nc2ccc(N3CCN(C)CC3)cc2)c1 | 40µM* | ? | . | 50µM* | 29%
Cc1cc(C(=O)C(C)Cl)c(C)n1Cc1ccco1 (stereo unspecified) | ? | ? | ? | 50µM* | 29%
Cc1cccc(NC(=O)CN2C(=O)S/C(=C\c3ccc(O)c([N+](=O)[O-])c3)C2=O)c1 | ? | -24% | 35µM* | 50µM* | 0%
O=C(COc1ccc(Br)cc1)Nc1cc(S(=O)(=O)N2CCCCC2)ccc1N1CCCCC1 | 0% | -2% | -7%[59 µM] | -14% | 2%
O=C(Nc1cccc(S(=O)(=O)NC2=NCCC2)c1)c1cc(-c2ccco2)nc2ccccc12 | 35µM* | ? | 40µM* | ? | -5%
COc1ccc(C(=O)O)cc1S(=O)(=O)Nc1ccccc1-c1ccccc1 | 0% | 6% | ? | -10% | -5%
O=C(CN1CCN(c2ccccn2)CC1)N1CC(O)CO1 (stereo unspecified) | -7% | 51% | -6%[59 µM] | 3% | -13%
O=C(O)C1CC(=O)N(c2ccc(F)cc2)C1 (stereo unspecified) | -1% | ? | -10%[12.7 µM] | 50µM* | 0%
COc1ccc(N2CCN(C(CNC(=O)C(=O)NCCc3ccccc3)c3cccnc3)CC2)cc1 (stereo unspecified) | -2% | 39% | -6%[59 µM] | -18% | 30%
COc1cccc(=O)c2c(C)n(C)c(C)c12 | ? | -30% | 16µM* | ? | 2%
CCOC(=O)c1c(C)[nH]c(C)c1C(=O)COC(=O)c1ccc(Cl)c(S(=O)(=O)NCc2ccccc2)c1 | ? | -36% | ? | 56µM* | -7%
Cc1ccc(-c2csc(NCCn3c(-c4ccncc4)nc4cc(C(F)(F)F)ccc43)n2)cc1 | . | 20% | . | -34% | -2%
SMILES | BAZ2B inh | HP1b binding inh | G9a block | JMJD2A Tudor inh | GLS inh
CCOc1cc(/C=C2\SC(=S)N(NS(=O)(=O)c3ccc(C)cc3)C2=O)ccc1O | . | -14% | . | ? | 24%
FC(F)(F)c1cccc(N2CCCCC2)c1 | . | . | . | . | -8%
O=C(C1CC(=O)N(c2ccc(F)cc2)C1)N1CCN(c2ccc(F)cc2)CC1 (stereo unspecified) | -13% | 9% | . | -17% | 5%
CC(=O)Nc1ccc(S(=O)(=O)Nc2ccc3c(c2)OCO3)cc1 | -4% | 16% | 9% | -6% | 16%
O=C(c1ccc(Cl)c(Cl)c1)N1CCC(=O)N(C(COCc2cccc(C(F)(F)F)c2)Cc2ccccc2)CC1 (stereo unspecified) | -27% | 28% | 50µM* | -14% | 5%
Cc1cc(/C=N/NC(=O)COc2cccc3cccnc23)c(C)n1-c1ccc(O)cc1 | -9% | 30% | 8%[59 µM] | -8% | -3%
Cc1cccc(CN2CCCC(C(=O)c3ccc4c5c(cccc35)CC4)C2)n1 (stereo unspecified) | ? | 10% | ? | ? | 5%
Cc1cc(OCCN2CC(C)OC(C)C2)ccc1[N+](=O)[O-] (stereo unspecified) | ? | ? | 13µM* | 2.8µM* | -6%
O=C(NC(=S)Nn1cnc2c(cnn2-c2ccccc2)c1=O)c1ccc(Cl)cc1 | 10% | 1% | 45µM* | -31% | 0%
COc1ccc(Cn2cc(CN(C)C3CN(Cc4cn(Cc5ccc(OC)cc5)nn4)S(=O)(=O)C3)nn2)cc1 (stereo unspecified) | . | . | . | . | 2%
CC(C(=O)Nc1ccc2c(c1)OCO2)N1CCC(N2CCCCC2)CC1 (stereo unspecified) | 50µM* | -26% | ? | 25µM* | 1%
O=C1C=C(c2ccc(C(=O)O)c(Cl)c2)C[C@@H](c2ccc3c(c2)OCO3)C1 | . | 20% | . | 71µM* | -9%
C[C@H]1CN([C@@H](C)CO)C(=O)c2cc(C3=CCCC3)cnc2O[C@@H]1CN(C)C(=O)c1ccncc1 | . | . | . | . | -2%
O=C(CSc1nc2c([nH]c3ccccc32)c(=O)n1-c1ccccc1)N1CCc2ccccc21 | 6% | 15%[57 µM] | 16%[59 µM] | 1% | 1%
COc1ccc(-c2cn3nc(N4CCCC(C(=O)Nc5ccccc5OC)C4)sc3n2)cc1 (stereo unspecified) | -11% | -5% | ? | -23% | 6%
COc1ccccc1-n1nc(-c2ccccc2)c2cnc3cc(C(F)(F)F)ccc3c21 | . | 19% | 1%[59 µM] | -18% | 15%
COc1cc2nc(/C=C/c3ccc(N(C)C)cc3)sc2cc1SC | 22µM* | ? | ? | 25µM* | -8%
COc1cccc(CNC(=O)CSc2ccc(-c3ccccn3)nn2)c1 | 13µM* | 21% | -5% | ? | 8%
O=C(COC(=O)c1cccnc1Cl)Nc1ccccc1OC(F)F | 0% | 4% | -20% | -13% | 4%
c1ccc(-c2ccccc2OCCCCN2CCCCCC2)cc1 | 50µM* | -39% | 7.9µM* | 22µM* | 16%
CC(C)(C)NC(=O)C12CC3CC(CC(Cl)(C3)C1)C2 | -4% | 25% | 14%[59 µM] | -5% | -9%
